Results from PubChem BioAssay (NCI).
The panel holds about 83,000 compounds, 20% with a hit somewhere; the sample as a whole holds those more often.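 The test compound was applied at a single concentration to cells in 96-well plates for 48 hours, and percent growth was recorded.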 Unmarked numbers belong to inactive results. The source made the active and inactive calls. Rule for the calls: active = growth percent below 10; inactive = the rest.

Assays:
Experiment in all cases: NCI-60 one-dose screen, 48 h (100 = growth as untreated, 0 = no growth, -100 = all killed)
Conditions in all cases: 10 µM unless noted
T-47D breast = tested on: T-47D breast
MDA-MB-435 melanoma = tested on: MDA-MB-435 melanoma
SW-620 colon = tested on: SW-620 colon
MCF7 breast = tested on: MCF7 breast
HCT-116 colon = tested on: HCT-116 colon
HCC-2998 colon = tested on: HCC-2998 colon
KM12 colon = tested on: KM12 colon
BT-549 breast = tested on: BT-549 breast

| Structure (SMILES) | growth (T-47D breast) | growth (MDA-MB-435 melanoma) | growth (SW-620 colon) | growth (MCF7 breast) | growth (HCT-116 colon) | growth (HCC-2998 colon) | growth (KM12 colon) | growth (BT-549 breast) |
| --- | --- | --- | --- | --- | --- | --- | --- | --- |
| COc1ccc(C[n+]2c3ccccc3n3c4ccc(N)cc4ccc32)c(OC)c1OC | 5.52% (active) | 53.9% | 82.1% | 31.9% | 71.9% | 67.9% | 19.9% | – |
| CC1(C)[C@@H](O[C@@H]2OC[C@@H](O[C@@H]3O[C@H](CO)[C@@H](O)[C@H](O)[C@H]3O[C@@H]3OC[C@@H](O)[C@H](O)[C@H]3O)[C@H](O)[C@H]2O[C@@H]2O[C@H](CO)[C@@H](O)[C@H](O)[C@H]2O)CC[C@]2(C)[C@H]3CC[C@]45OC[C@@]6(CC[C@](C)(C=O)C[C@H]64)[C@H](O)C[C@@]5(C)[C@]3(C)CC[C@@H]12 | -55.7% (active) | -83.8% (active) | -58.4% (active) | -59.6% (active) | -75.9% (active) | – | -62% (active) | – |
| O=C(NNC(=O)c1nc2cc(F)ccc2n2cccc12)c1cnccn1 | 38.5% | 36.2% | 26.4% | 34.8% | 32.4% | 50.7% | 28% | – |
| Cc1ccc(S(=O)(=O)Oc2ccc3sc4cccc(NCCN(C)C)c4c(=O)c3c2)cc1 | -69.8% (active) | -96.3% (active) | -92.4% (active) | -86.7% (active) | -82.9% (active) | -96.7% (active) | -85% (active) | – |
| COc1ccc(-c2cc(-c3ccccc3)nc(N3CCN(CCNc4ccnc5cc(Cl)ccc45)CC3)n2)cc1 | -48% (active) | -72.1% (active) | -75.4% (active) | -84.8% (active) | -73.8% (active) | -81.5% (active) | – | – |
| CCN(CC)CCCOc1ccc2ncnc(Nc3ccc(Oc4cccc(C(F)(F)F)c4)c(Cl)c3)c2c1 | 18.7% | -85.7% (active) | -87% (active) | -45.2% (active) | -10.1% (active) | -85.4% (active) | -24.3% (active) | – |
| FC(F)(F)Oc1cccc(-c2cnc3ccc(-c4ccncc4)nn23)c1 | -0.156% (active) | 12.3% | 23.2% | 10.7% | 10.8% | 32.5% | 8.63% (active) | – |
| N#C/C(=C\c1cn(Cc2ccccc2)c2ccccc12)C(=O)Nc1ncc(Cc2ccccc2Cl)s1 | -29.3% (active) | – | 2.61% (active) | 23.8% | 0.288% (active) | – | 26.4% | 52.8% |
| CSC(SC)=C(C#N)c1nc2ccccc2s1 | 33.2% | 76.5% | 81.5% | 47.3% | 14.2% | 82.2% | 58.3% | – |
| CC1C=CC(OC(=O)C(C)(O)CCC(O)(C(=O)OC2CC(O)C(C(C)C)CC2(C)O)C(C)C)(C(C)C)CC1 (configuration not stated) | -47.1% [4.63 µM] (active) | -92% [4.63 µM] (active) | -67.8% [4.63 µM] (active) | -67.6% [4.63 µM] (active) | -40% [4.63 µM] (active) | -72.8% [4.63 µM] (active) | -77.4% [4.63 µM] (active) | – |
| C=C(C)[C@@H]1CCC[C@]2(C(=O)O)CC[C@]3(C)[C@@H](CC[C@@H]4[C@@]5(C)C/C(=C/c6ccncc6)C(=O)C(C)(C)[C@@H]5CC[C@]43C)[C@@H]12 | 47.5% | – | 17.5% | 19.1% | 4.88% (active) | – | 19.7% | 46.5% |
| COc1cc2c(c(OC)c1OC)C(=O)CC(c1cccc(NC(=O)c3ccc(C#N)cc3)c1)O2 (configuration not stated) | 8.42% (active) | 74% | 95.9% | 65.6% | 62% | 101% | 70.9% | – |
| Cc1ccc(-c2csc(NC(=O)c3ccccc3CN3C(=O)c4ccccc4C3=O)n2)cc1 | 97.1% | 95.3% | 100% | 94.3% | 95.4% | 98% | 100% | – |
| COc1ccc(C2=CC(c3cc(OC)c(OC)c(OC)c3)n3ncnc3N2)cc1 (configuration not stated) | 62.9% | -21.9% (active) | 21.5% | 15% | 0.658% (active) | 26.5% | 6% (active) | – |
| COc1cc(C(=O)n2nc(N3CCOCC3)c3cc(-n4cccc4)ccc32)cc(OC)c1OC | 60.5% | 75.2% | 67.5% | 52.1% | 48.6% | 99.7% | 81.8% | – |
| CS(=O)(=O)c1nnc(-c2ccccc2)s1 | 44.4% | 96.5% | 84.8% | 77.8% | 45.1% | 103% | 92.7% | – |
| Ic1ccccc1I | 107% | 111% | 108% | 91.5% | 98.5% | 98.2% | 104% | – |
| Cc1cc2c(cc1C)N(C(=O)CCl)CC(=O)N2 | 15.6% | 54.9% | -48.2% (active) | 19.6% | -10.9% (active) | 71.6% | 60.2% | – |
| Nc1ccc(-c2csc(-n3[nH]c(=O)ccc3=O)n2)cc1 | 98.5% | 103% | 104% | 86.6% | 94% | 112% | 104% | – |
| N=C(N)c1ccc(-c2ccc(-c3ccccc3)s2)cc1 | 44.5% | 12% | -46.2% (active) | 13.8% | -55.1% (active) | -27.7% (active) | -7.55% (active) | – |
| CCOc1c(OC)cc2c(c1O)C(=O)N[C@@H]1[C@@H](O)[C@@H](O)[C@H](O)C[C@@H]21 | 92.8% | – | 107% | 92.1% | 104% | 102% | 104% | – |
| O=C(/C=C/c1ccc(Oc2ccc(Br)cc2)cc1)c1ccc(Br)cc1 | 92.3% | – | 93.7% | 73% | 97.6% | 95.5% | 95.7% | – |
| COC(=O)c1c2c(c(C)[n+]([O-])c1C)C(=O)C(NCc1ccc(OC)cc1)=CC2=O | 3.48% (active) | -67.6% (active) | 6.71% (active) | -7.88% (active) | 3.89% (active) | 15.1% | 14.3% | – |
| COCCn1cc(-c2csc(-c3c[nH]c4ccc(Br)cc34)n2)c2cccnc21 | -1.1% (active) | 29% | 27.9% | 12% | 24.2% | 15.3% | 13.4% | – |
| CCn1c(-c2cc3c([nH]c4ccccc43)c(-c3cccc(O)c3)n2)n[nH]c1=S | – | – | 62.8% | 32.6% | 48.2% | 68.3% | 28.4% | 26.7% |
| CS(=O)(=O)Nc1cc(-c2ccc3ncc(C#N)c(Nc4ccc(F)c(Cl)c4)c3c2)cnc1Cl | – | 2.34% (active) | 5.69% (active) | 4.03% (active) | 4% (active) | 6.92% (active) | 8.82% (active) | -14.5% (active) |
| CCCCNc1nnc2n(Cc3ccccc3)c(=O)c3c4c(sc3n12)CCCC4 | – | 51.8% | 23.3% | 43.4% | 27.2% | 65% | 49.8% | 56.3% |
